# Records with an inconclusive call do not appear. The source made the active and inactive calls. The calls were made as follows: active = hit-call score of the fitted dose curve at least 0.9, where 1 is the maximum; inconclusive = response in the unintended direction; inactive = score below 0.9.
# Molecular target: human CYP1A1, CYP1A1 (gene 1543) (UniProt P04798)
# Test: NVS_ADME_hCYP1A1: NovaScreen (NVS) CYP450-related Enzyme Activity (ADME) Assay for human CYP1A1 (AID 2283100)
# Procedure: NVS_ADME_hCYP1A1 is a biochemical, single-readout assay that uses extracted gene-proteins in a cell-free assay. Measurements were taken 1 hour after chemical dosing in a 96-well plate.NVS_ADME_hCYP1A1 is one of one assay component(s) measured or calculated from the NVS_ADME_hCYP1A1 assay. It is designed to make measurements of enzyme activity, a form of enzyme reporter, as detected with fluorescence intensity signals by Fluorescence technology.Data from the assay component NVS_ADME_hCYP1A1 was analyzed into 1 assay endpoint. This assay endpoint, NVS_ADME_hCYP1A1, was analyzed in the positive analysis fitting direction relative to Acetonitrile as the negative control and baseline of activity. Using a type of enzyme reporter, loss-of-signal activity can be used to understand changes in the enzymatic activity as they relate to the gene CYP1A1. Furthermore, this assay endpoint can be referred to as a primary readout, because this assay has produced multiple assay endpoints where this one serves a enzymatic activity function. To generalize the intended target to other relatable targets, this assay endpoint is annotated to the cyp intended target family, where the subfamily is xenobiotic metabolism.
# Binding assays used specific radioligands (tritiated, iodinated) with non-radioactive competitive displacement ligands in agonist or antagonist protocols (as indicated) and various reference compounds and inhibitors to titrate specific binding to receptors and transporters. Most enzyme assays (CYPs, kinases, phosphatases, proteases, HDACs) used recombinant protein and specific substrates (fluorescence mostly, some colorimetric and radioactive) and inhibitors, followed by a biochemical separation of substrate and product. All assays for the biochemical HTS were initially run in duplicate at a single concentration (10 uM for CYP450 assays and 25 uM for all others). Assay-chemical combinations meeting a pre-defined threshold (e.g., 30% inhibition and other criteria defined below) were then run in singleton concentration-response format with maximum concentration of 20 uM for CYPs and 50 uM for all others. Each assay was run with positive and negative controls, and concurrent controls on every plate. The follow-up (secondary) screen tested active chemical-pairs in concentration series, as well as a few additional assays not tested in the primary screen, some selected negative inactives, and several cases re-run in the concentration series for confirmatory purposes.
# human CYP1A1, CYP1A1 (gene 1543), sequence (P04798 whole entry, looked up): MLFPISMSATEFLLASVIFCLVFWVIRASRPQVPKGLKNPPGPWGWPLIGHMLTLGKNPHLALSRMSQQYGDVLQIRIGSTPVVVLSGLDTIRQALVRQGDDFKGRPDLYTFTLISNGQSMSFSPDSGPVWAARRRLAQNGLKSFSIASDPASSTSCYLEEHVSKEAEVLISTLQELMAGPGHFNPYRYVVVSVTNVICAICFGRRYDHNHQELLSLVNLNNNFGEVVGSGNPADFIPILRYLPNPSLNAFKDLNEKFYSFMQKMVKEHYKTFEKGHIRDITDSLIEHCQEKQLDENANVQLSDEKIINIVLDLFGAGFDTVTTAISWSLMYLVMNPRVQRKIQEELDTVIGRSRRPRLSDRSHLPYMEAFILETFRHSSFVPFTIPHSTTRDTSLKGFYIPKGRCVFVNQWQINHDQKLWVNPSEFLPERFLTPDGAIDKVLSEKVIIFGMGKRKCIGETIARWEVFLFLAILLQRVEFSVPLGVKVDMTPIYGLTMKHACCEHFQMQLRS
SMILES,outcome,AC50
Fc1ccccc1[C@@H](F)COC1CCC(Nc2ncnc3[nH]ncc23)CC1 (stereo partly specified),inactive,
CC(C)=CCCC(C)CCO (stereo unspecified),inactive,
Cc1c(-c2cccnc2)c2ccccc2n1CCCCC(=O)O,,4.39 µM (active)
CCOC(=O)COc1ccc2c(c1)CC(NCC(O)c1cccc(Cl)c1)CC2 (stereo unspecified),inactive,
O=C(O)c1cc(N=Nc2ccc(S(=O)(=O)Nc3ccccn3)cc2)ccc1O,inactive,
CN(C)c1ccc(Cc2ccc(N(C)C)cc2)cc1,inactive,
CC(C)(O)c1coc(S(=O)(=O)NC(=O)Nc2c3c(cc4c2CCC4)CCC3)c1,inactive,
Cc1[nH]cnc1C[C@H]1CCc2c(C)c3ccccc3n2C1=O,,3.83 µM (active)
CC(=O)OCCC(C)C,inactive,
Oc1ccc2c(c1)-c1ccccc1C2,,6.18 µM (active)
CCc1cc(SCc2sc(-c3ccc(C(F)(F)F)cc3)nc2CN2CCN(c3ccc(OC)cc3)CC2)ccc1OCC(=O)O,inactive,

# Reference: PubChem BioAssay (EPA / NIEHS)
